Test results from PubChem BioAssay AID1159580 (chemical genetic matrix, 2015).
The whole screen tested about 5,500 compounds, of which about 2,000 (36%) were called active. Inconclusive results (about 18%) are left out. Cut-off read from the data, not from the text of the source: active = normalized growth mostly below about 0.91 (no sharp cut-off); inconclusive = no clear call, values can overlap the other calls; inactive = mostly above about 0.92. This is one part of the list.

Test: chemical genetic growth profiling, strain panel (AID 1159580);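 note: tested at 20 µM; growth read once vehicle control cultures reached saturation at 30 °C; 1 = growth at the plate median or of vehicle wells; lower values mean less growth of the strain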
Details: S. cerevisiae deletion strains, growth OD
[1] = locus YBR229C, strain ROT2, hits give low values
[2] = locus YCL061C, strain MRC1, hits give low values
[3] = locus YDL101C, strain DUN1, hits give low values
[4] = locus YEL061C, strain CIN8, hits give low values
[5] = locus YHR030C, strain SLT2, hits give low values
[6] = locus YJR075W, strain HOC1, hits give low values
[7] = locus YLR039C, strain RIC1, hits give low values
[8] = locus YMR307W, strain GAS1, hits give low values
[9] = locus YPL241C, strain CIN2, hits give low values

Measured: normalized growth

N#C/C(=C\N(CCS(=O)(=O)c1ccc(Cl)cc1)Cc1cccs1)S(=O)(=O)c1ccc(Cl)cc1
inactive: locus YAL013W, strain DEP1, hits give low values 0.999 | [1] 1.01 | [2] 1.02 | [3] 1 | locus YDR150W, strain NUM1, hits give low values 1.08 | [4] 0.973 | locus YGR078C, strain PAC10, hits give low values 1.01 | [5] 1.05 | locus YHR087W, strain rtc3, hits give low values 1.01 | locus YJR043C, strain POL32, hits give low values 1.03 | [6] 1.04 | locus YKL190W, strain CNB1, hits give low values 0.987 | [7] 1.06 | locus YLR058C, strain SHM2 (second series), hits give low values 1 | locus YLR085C, strain ARP6, hits give low values 0.943 | locus YLR262C, strain YPT6, hits give low values 1.06 | locus YML094W, strain GIM5, hits give low values 0.981 | locus YMR219W, strain ESC1, hits give low values 1 | locus YMR263W, strain SAP30, hits give low values 1.09 | [8] 1.08 | locus YNL153C, strain GIM3, hits give low values 1.03 | locus YNL298W, strain CLA4 (second series), hits give low values 0.947 | locus YNL322C, strain KRE1, hits give low values 0.996 | locus YNR030W, strain Alg12, hits give low values 1 | locus YPL055C, strain LGE1, hits give low values 1.13 | [9] 0.981 | locus YPR135W, strain CTF4, hits give low values 1.19

COc1c2c(cc3c1OCO3)C13C=C[C@H](OC)CC1N(C2)CC3O (stereo not given in full)
inactive: locus YAL021C, strain ccr4, hits give low values 0.966 | locus YAL026C, strain drs2, hits give low values 0.976 | locus YAL030W, strain snc1, hits give low values 0.996 | locus YBL061C, strain skt5, hits give low values 0.984 | locus YBR009C, strain hhf1, hits give low values 1 | locus YBR021W, strain FUR4, hits give low values 1.06 | locus YBR023C, strain chs3, hits give low values 0.981 | locus YBR171W, strain sec66, hits give low values 1 | [1] 1 | locus YBR231C, strain swc5, hits give low values 1 | locus YBR279W, strain paf1, hits give low values 0.963 | locus YCL011C, strain gbp2, hits give low values 0.969 | locus YCL016C, strain dcc1, hits give low values 0.955 | locus YCL029C, strain bik1, hits give low values 0.981 | [2] 0.979 | locus YCL069W, strain vba3, hits give low values 0.991 | locus YCR088W, strain abp1, hits give low values 0.991 | locus YDL005C, strain med2, hits give low values 0.976 | locus YDL035C, strain GPR1, hits give low values 1.03 | locus YDL040C, strain nat1, hits give low values 1 | locus YDL074C, strain BRE1, hits give low values 1.01 | [3] 0.985 | locus YDL185W, strain tfp1, hits give low values 0.961 | locus YDL192W, strain arf1, hits give low values 0.986 | locus YDR001C, strain nth1, hits give low values 0.988 | locus YDR069C, strain doa4, hits give low values 0.963 | locus YDR101C, strain arx1, hits give low values 1.01 | locus YDR137W, strain rgp1, hits give low values 0.953 | locus YDR159W, strain sac3, hits give low values 0.968 | locus YDR162C, strain NBP2, hits give low values 0.99 | locus YDR195W, strain ref2 0.966 | locus YDR297W, strain sur2, hits give low values 0.976 | locus YDR318W, strain mcm21, hits give low values 0.989 | locus YDR334W, strain swr1, hits give low values 0.978 | locus YDR335W, strain msn5, hits give low values 0.972 | locus YDR388W, hits give low values 0.983 | locus YDR392W, strain spt3, hits give low values 0.915 | locus YDR502C, strain sam2, hits give low values 0.988 | locus YEL003W, strain gim4, hits give low values 1 | locus YEL037C, strain rad23, hits give low values 0.983 | locus YEL061C, strain CIN8 (second series), hits give low values 0.984 | [4] 1 | locus YER015W, strain faa2, hits give low values 0.972 | locus YER016W, strain bim1, hits give low values 0.975 | locus YER110C, hits give low values 0.97 | locus YER111C, strain swi4, hits give low values 0.977 | locus YER155C, strain BEM2 (second series), hits give low values 1.05 | locus YER155C, strain BEM2, hits give low values 0.997 | locus YER167W, strain BCK2, hits give low values 0.998 | locus YFR010W, strain ubp6, hits give low values 1.02 | locus YGL078C, strain dbp3, hits give low values 0.975 | locus YGL086W, strain mad1, hits give low values 1 | locus YGL167C, strain pmr1, hits give low values 0.999 | locus YGL173C, strain kem1, hits give low values 1.01 | locus YGL227W, strain vid30, hits give low values 0.987 | locus YGL240W, strain doc1, hits give low values 1.04 | locus YGL248W, strain PDE1, hits give low values 0.999 | locus YGL253W, strain hxk2, hits give low values 0.963 | locus YGR135W, strain pre9, hits give low values 0.972 | locus YGR252W, strain gcn5, hits give low values 1.08 | locus YHR013C, strain ard1, hits give low values 0.956 | locus YHR027C, strain rpn1, hits give low values 0.989 | [5] 0.986 | locus YHR079C, strain IRE1 (second series), hits give low values 0.986 | locus YHR094C, strain hxt1, hits give low values 0.978 | locus YHR129C, strain ARP1, hits give low values 0.994 | locus YHR142W, strain chs7, hits give low values 0.951 | locus YHR200W, strain rpn10, hits give low values 0.992 | locus YIL066C, strain RNR3, hits give low values 1 | locus YIL073C, strain SPO22, hits give low values 0.94 | locus YIL125W, strain kgd1, hits give low values 0.984 | locus YIR030C, strain dcg1, hits give low values 0.97 | locus YJL092W, strain hpr5, hits give low values 0.982 | locus YJL095W, strain BCK1 (second series), hits give low values 0.972 | locus YJL095W, strain BCK1, hits give low values 0.975 | locus YJL115W, strain asf1, hits give low values 0.957 | locus YJL129C, strain trk1, hits give low values 0.95 | locus YJL134W, strain LCB3, hits give low values 0.99 | locus YJL154C, strain vps35, hits give low values 0.977 | locus YJL164C, strain tpk1, hits give low values 1.02 | locus YJL166W, strain qcr8, hits give low values 0.989 | locus YJL168C, strain set2, hits give low values 0.985 | locus YJL187C, strain SWE1 (second series), hits give low values 0.98 | locus YJL187C, strain SWE1, hits give low values 0.987 | [6] 1 | locus YKL009W, strain mrt4, hits give low values 0.992 | locus YKL068W, hits give low values 0.98 | locus YKL085W, strain MDH1 (second series), hits give low values 1 | locus YKL085W, strain MDH1, hits give low values 1 | locus YKL160W, strain elf1, hits give low values 0.95 | locus YKR001C, strain vps1, hits give low values 0.99 | locus YKR026C, strain gcn3, hits give low values 0.993 | locus YKR091W, strain srl3, hits give low values 0.978 | locus YLL001W, strain dnm1, hits give low values 0.996 | locus YLL026W, hits give low values 0.98 | locus YLL041C, strain sdh2, hits give low values 0.98 | locus YLR027C, strain aat2, hits give low values 0.996 | [7] 1 | locus YLR058C, strain SHM2, hits give low values 0.994 | locus YLR102C, strain apc9, hits give low values 0.988 | locus YLR221C, strain rsa3, hits give low values 1.04 | locus YLR258W, strain gsy2, hits give low values 0.981 | locus YLR262C, strain YPT6 (second series), hits give low values 1 | locus YLR268W, strain sec22, hits give low values 1.02 | locus YLR320W, strain mms22, hits give low values 1.02 | locus YLR342W, strain FKS1 (second series), hits give low values 1.08 | locus YLR342W, strain FKS1, hits give low values 0.988 | locus YLR357W, strain rsc2, hits give low values 0.981 | locus YLR370C, strain arc18, hits give low values 0.971 | locus YLR371W, strain rom2, hits give low values 0.957 | locus YLR384C, strain iki3, hits give low values 0.978 | locus YLR418C, strain cdc73, hits give low values 1.01 | locus YML016C, strain PPZ1, hits give low values 0.999 | locus YML032C, strain rad52, hits give low values 1 | locus YML120C, strain ndi1, hits give low values 1 | locus YML124C, strain tub3, hits give low values 0.982 | locus YMR058W, strain fet3, hits give low values 0.979 | locus YMR078C, strain ctf18, hits give low values 0.967 | locus YMR125W, strain sto1, hits give low values 0.98 | locus YMR129W, hits give low values 0.965 | locus YMR205C, strain PFK2, hits give low values 1.02 | locus YMR223W, strain ubp8, hits give low values 0.986 | locus YMR231W, strain pep5, hits give low values 0.993 | [8] 1.23 | locus YNL067W, strain RPL9B, hits give low values 0.974 | locus YNL071W, strain lat1, hits give low values 0.993 | locus YNL128W, strain TEP1, hits give low values 0.985 | locus YNL209W, strain ssb2, hits give low values 0.963 | locus YNL233W, strain BNI4, hits give low values 1.01 | locus YNL248C, strain rpa49, hits give low values 0.938 | locus YNL250W, strain rad50, hits give low values 0.983 | locus YNL271C, strain bni1, hits give low values 0.992 | locus YNL298W, strain CLA4, hits give low values 0.985 | locus YNL307C, strain MCK1, hits give low values 0.991 | locus YNL322C, strain KRE1 (second series), hits give low values 0.983 | locus YNR049C, strain mso1, hits give low values 0.954 | locus YNR052C, strain pop2, hits give low values 0.977 | locus YOL012C, strain htz1 0.827 | locus YOL147C, strain pex11, hits give low values 0.983 | locus YOR001W, strain rrp6, hits give low values 1.05 | locus YOR061W, strain CKA2, hits give low values 0.993 | locus YOR069W, strain VPS5, hits give low values 0.986 | locus YOR070C, strain gyp1, hits give low values 0.974 | locus YOR080W, strain dia2, hits give low values 0.964 | locus YOR083W, strain WHI5, hits give low values 0.928 | locus YOR106W, strain vam3, hits give low values 0.957 | locus YOR136W, strain idh2, hits give low values 0.992 | locus YOR144C, strain elg1, hits give low values 0.99 | locus YOR184W, strain ser1, hits give low values 1.04 | locus YOR265W, strain rbl2, hits give low values 0.99 | locus YOR270C, strain vph1, hits give low values 0.973 | locus YOR290C, strain snf2, hits give low values 0.956 | locus YOR316C, strain cot1, hits give low values 0.983 | locus YPL051W, strain arl3, hits give low values 0.963 | locus YPL078C, strain atp4, hits give low values 0.96 | locus YPL106C, strain sse1, hits give low values 0.984 | locus YPL240C, strain hsp82, hits give low values 0.992 | [9] 0.988 | locus YPR119W, strain clb2, hits give low values 0.981 | locus YPR141C, strain kar3, hits give low values 0.968 | locus YPR163C, strain tif3, hits give low values 0.996 | locus YPR167C, strain met16, hits give low values 0.981 | strain wtn01, hits give low values 1.01
